Screens from PubChem.
Rows were chosen to be rich in hits. Some 1.4% of all compounds tested hit in one or more screens of this group.
MmCpn inh: inhibitors of Methanococcus maripaludis chaperonin TRiC (MmCpn); purified Mm-Cpn ATPase, ADP Transcreener TR-FRET; Potency, µM (doses to about 76.9 µM), without a hit: at the top dose activity, negative = inhibition, hits mostly inhibitors; 330,000 compounds, 0.031% hits; AID 504842; note: potency is the fitted concentration of half-maximal effect; % is set by controls: 0 for no effect and ±100 for the full control effect; nearly all actives have a fitted effect of over 80% in size
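Inhibition of chaperonin ATP hydrolysis is measured as reduced ADP production, detected by competitive TR-FRET in which signal falls with ADP. Final enzyme 25 nM and ATP 10 uM, reacted 30 min at 37°C.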
KCNH2 WT inh: inhibitors of human wildtype KCNH2 potassium channel; Q12809; U2OS, BacMam KCNH2, thallium flux FluxOr; hits give low values; activity change, % at 1.84 µM; 340,000 compounds, 0.37% hits; AID 720551;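 active = maximum activity change below -70%; inconclusive = maximum activity change between -70% and -50%; inactive = maximum activity change above -50%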; note: % is set by controls: 0 for no effect and ±100 for the full control effect
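U2OS cells transduced with wild-type KCNH2 virus are loaded with FluxOr dye for 45 min, and thallium flux is measured in kinetic reads before and after stimulation buffer. Rate constants are normalized to DMSO controls.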
KCNH2 3.1 block: blocks the human KCNH2 3.1 channel isoform | U2OS KCNH2 3.1, thallium flux FluxOr; hits give low values | activity change, % (tested at about 1.8 µM) | AID 720553 | 340,000 compounds, 0.95% hits;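 active = maximum activity change below -70%; inconclusive = maximum activity change from -70% to -50%; inactive = maximum activity change above -50%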;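 note: thallium influx rate constant from kinetic fluorescence after stimulation buffer; % is set by controls: 0 for no effect and ±100 for the full control effect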
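Measured as rate of thallium-driven FluxOr signal in transduced U2OS cells carrying the 3.1 channel, read kinetically for 2 min upon stimulation; values are rate constants scaled to DMSO control wells.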
uPA generation: blocks generation of uPA at the cell surface. Potency, µM (titrated, usually from 38.3 µM), for inactives: at the highest dose activity change, negative = inhibition, actives largely listed as inhibitors. 330,000 compounds, 0.31% hits. cell surface uPA generation assay, qHTS. AID 540303; active = well fitted inhibition curve with a large enough effect; inconclusive = small, poorly fitted or top-dose-only effect; inactive = no such curve, though single readings can be large or run the other way; tested in mouse RAW 264.7 cells; note: potency is the fitted concentration of half-maximal effect; % is set by controls: 0 for no effect and ±100 for the full control effect; nearly all actives have a fitted effect of over 55% in size
ASM inhibitor: blocks human secretory acid sphingomyelinase; P17405; placental ASM, HMU-PC fluorogenic substrate, 60 min; Potency, µM (highest dose often 57.5 µM), for inactives: at the highest dose activity change, negative = inhibition, actives largely listed as inhibitors; 340,000 compounds, 0.006% hits; AID 504937; note: potency is the fitted concentration of half-maximal effect
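Fluorogenic HMU-PC substrate (9 uM final) is turned over by placental ASM in 60 min at 37 C after a 10 min compound preincubation. Reaction ended by alkaline stop (pH 10), with fluorescence read at 386/447 nm.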
p53 reactivator: mutant p53 re-activation in reporter cells | 320,000 compounds, 0.063% hits | Potency, µM (titrated, usually from 92.2 µM), without a hit: at the highest dose activity change, positive = activation, hits mostly activators | H1299 p53-A138V BP100-luciferase reporter, luminescence, 24 h; note: potency is the fitted concentration of half-maximal effect; % of control where 0% means no effect; nearly all actives have a fitted effect of over 45% in size
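H1299 (p53-null), stable ts p53-A138V + BP100-Luc; 1000 cells/well, Opti-MEM/10% FBS; cpd 4 pt, 1:5; 24 h, 37 deg C, 5% CO2; detection reagent 10 min RT; luminescence.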
Starred values were filed as active, the others as inactive; i = inactive; ? = inconclusive; . = no result given. Unless noted, calls come from the whole dose curve; as a rule, active = well fitted curve in the direction sought with a large enough effect; inconclusive = small, poorly fitted or top-dose-only effect, or another doubt; inactive = no such curve, though single readings can be large; an effect the other way counts as inactive or inconclusive.

SMILES	MmCpn inh	KCNH2 WT inh	KCNH2 3.1 block	uPA generation	ASM inhibitor	p53 reactivator
COc1ccc(C[C@H]2CN3C(=NC[C@@H]3C(C)C)N2CCNC(=O)c2ccc(C)c(Br)c2)cc1	.	-114*	-100*	?	-4%	0%
COc1cc2c(cc1O)[C@@H]1Cc3ccc(OC)c(O)c3CN1CC2	-8%	2	6	4.5µM*	-1%	-15%
Clc1ccc2c(c1)C(c1ccccc1Cl)=NCc1nnc(N3CCN(CCSc4ccccc4)CC3)n1-2	0%	-153*	-12	-11%	-7%	0%
C[n+]1c(-c2ccccc2)c2cc(N)ccc2c2ccc(N)cc21	-24%	2	-7	7.1µM*	-14%	.
CCOC(=O)C1(CCOc2ccccc2)CCN(Cc2ccc(C)s2)CC1	1%	-94*	-84*	-4%	0%	-1%
Cc1cc(Cl)ccc1C(=O)C1CCCN(C2CCSCC2)C1 (stereo unspecified)	-2%	-34	-87*	-2%	3%	-1%
COC(=O)C1=C(c2ccc(Cl)c(C(F)(F)F)c2)C[C@@H]2CC[C@H]1N2C(=O)NCC1CC1	0%	5	-10	-4%	0%	-11%
C=CCNC(=S)N1Cc2ccccc2-n2nncc2C1	.	-120*	17	.	.	.
Fc1ccc(C(OCCN2CCCC2)c2ccc(F)cc2)cc1	0%	8	-77*	-13%	-2%	-7%
CCN(CC)CCNCC(=O)Nc1ccc(Cl)cc1C(=O)c1ccccc1	-4%	-87*	-95*	2%	1%	5%
Cc1ccc(Cl)cc1NC(=O)CC(O)(C(F)(F)F)C(F)(F)F	-2%	0	2	?	-7%	-12%
O=P(Oc1ccccc1)(Oc1ccccc1)C(O)c1ccccc1 (stereo unspecified)	3%	6	3	11%	0%	8%
Cc1c2ccncc2c(C)c2c1[nH]c1ccccc12	-6%	9	28	0.89µM*	264%	-5%
O=C(Nc1ccc(Cl)cc1)Nc1ccc(Cl)c(Cl)c1	-1%	-9	13	?	-13%	28µM*
CC(C)N(C(=O)Cn1c(=O)oc2ccccc21)c1ccccc1	1%	4	-5	15%	-7%	2%
Nc1c(Cl)cc(-c2csc(NC(CO)c3nc4ccccc4n3CCOCCO)n2)cc1Cl (stereo unspecified)	.	-1	20	?	-11%	.
CCn1c(COc2cccc3ccccc23)nnc1SCC(N)=O	?	4	15	3%	-2%	8%
Nc1nc(F)nc2c1ncn2[C@@H]1O[C@H](CO)[C@@H](O)[C@H]1O	.	7	-3	?	1%	.
CC(=O)c1sc(NC(=O)CCS(=O)(=O)c2ccc(C)cc2)nc1C	-2%	-4	-4	11µM*	.	?
C=CCC[C@H](Cc1ccc(F)cc1)C(=O)OC[C@H](Cc1c[nH]c2ccccc12)NC(=O)[C@@H](CC=C)CC(=O)NCCO	1%	-17	-13	?	-6%	-4%
C[C@]12CC[C@H]3[C@@H](CCC4=CC(=O)CC[C@@]43C)[C@@H]1CC[C@@H]2C(=O)CO	1%	0	-13	4µM*	-4%	5%
CCSC1=NN1c1cc(C)nc(N)n1	3%	0	-95*	-22%	10%	2%
COC(=O)C1=C(c2ccc(Cl)c(C(F)(F)F)c2)C[C@@H]2CC[C@H]1N2C(=O)NCc1cc(C)oc1C(F)(F)F	-1%	-11	-89*	?	-5%	3%
COc1ccc(-c2oc3cc(OC)c(O)c(OC)c3c(=O)c2OC)cc1O	.	-4	-2	?	-2%	3%
C=C1C(=O)O[C@@]23[C@H]1CC[C@@H](C)[C@@H]2CC[C@@]1(C)O[C@@H]31	0%	4	-21	?	2%	-15%
SMILES	MmCpn inh	KCNH2 WT inh	KCNH2 3.1 block	uPA generation	ASM inhibitor	p53 reactivator
Nc1ccc2ccc3cccc[n+]3c2c1	-5%	10	15	-2%	22%	.
CCOC(=O)c1ccsc1NC(=O)CCS(=O)(=O)c1ccccc1	-8%	5	-1	?	-3%	-30%
CC(C)n1c(N2CCN(S(=O)(=O)c3cccc([N+](=O)[O-])c3)CC2)nc2ccccc21	1%	20	?	2%	-3%	?
Fc1ccc(C(OCCN2CCN(CCCc3ccccc3)CC2)c2ccc(F)cc2)cc1	.	.	.	?	-3%	.
CCN(CC)C(=O)c1ccc(NC(=O)Nc2ccccc2F)cc1	-4%	-8	2	4.5µM*	2%	-6%
CSc1ccc(C(=O)C2CCCN(C(=O)CCc3c(C)nn(C)c3C)C2)cc1 (stereo unspecified)	.	-12	3	?	1%	.
COC(=O)C1=C(c2cccc(OC)c2OC)C[C@@H]2CC[C@H]1N2C(=O)NCCS(C)=O (stereo partly specified)	.	-163*	6	13%	11%	.
c1cc2c(cc1[C@H]1OCC3C1CO[C@@H]3c1ccc3c(c1)OCO3)OCO2 (stereo partly specified)	1%	18	-70*	24%	-1%	-6%
Cc1ccc(OCCSC2=NN2c2cc(C)nc(N)n2)cc1	1%	0	-3	4%	6%	3%
O=P(Oc1ccccc1)(Oc1ccccc1)C(Nc1ccccc1)c1ccccc1 (stereo unspecified)	0%	3	-70*	-1%	-1%	-11%
OC[C@H]1O[C@@H](n2cnc3cc(Cl)c(Cl)cc32)[C@H](O)[C@@H]1O	0%	4	-12	8.9µM*	3%	1%
O=C(c1ccc(C(F)(F)F)cc1)C1CCCN(C2CCSCC2)C1 (stereo unspecified)	-3%	-38	-36	-6%	-3%	-5%
COc1ccc(-c2csc(NC(=O)C3CCN(C(=O)c4ccc(F)cc4)CC3)n2)cc1OC	-20%	-3	1	?	-6%	.
COc1ccc(OCC(=O)N2CCCC(N3CCN(c4ccccc4C)CC3)C2)cc1 (stereo unspecified)	2%	16	-74*	-9%	-3%	-2%
CCCCCSc1cc(OC)c(CCN(C)C)cc1OC	4%	14	-70*	-2%	-1%	-17%
CN(C)C(=O)CCc1ccc2c3c([nH]c2c1)[C@]1(CCC2CCCC2)[C@@H](C(=O)N2CCOCC2)C[C@H](CC(=O)NCCC2=CCCCC2)C(=O)N1CC3	2%	-1	.	?	-4%	23%
Cc1ccc(OCC(=O)N2CCCC(N3CCN(c4ccc(F)cc4)CC3)C2)cc1 (stereo unspecified)	-2%	-43	-86*	4%	4%	4%
